# Reference: PubChem BioAssay (Tox21)
# “And” between values parts separate entries of the source, which are not always exact repeats. Equal values may be shown once. Results filed as inconclusive are left out. Entries that show only a call come without a potency. The source made the active and inactive calls. Calls come from the whole dose curve.
# Experiment: qHTS assay for small molecules that induce genotoxicity in human embryonic kidney cells expressing luciferase-tagged ATAD5 - cell viability (AID 651634); note: nearly all actives have a fitted effect of over 25% in size
# Conditions: HEK293T ATAD5-luc cells viability, CellTiter-Fluor, 15.5 h; series mostly up to 83.3 µM
# From the text: National Center for Advancing Translational Sciences [NCATS]
# NIH Chemical Genomics Center [NCGC]
# U.S. Environmental Protection Agency [EPA]
# National Institutes of Environmental Health Sciences [NIEHS]
# National Toxicology Program [NTP]
# U.S. Food and Drug Administration [FDA]
# Enhanced Level of Genome Instability Gene 1 (ELG1; human ATAD5) protein levels increase in response to various types of DNA damage. Using a luciferase reporter-gene tagged with ElG1, a cell-based assay [developed by Kyungjae Myung, NHGRI, NIH] was used to measure the induction of ATAD5 in human embryonic kidney cells (HEK293T). So, increase in luciferase activity can be used to identify the compounds that cause genetic stress. In addition to genotoxicity, these cells were also used to test for cytotoxicity by measuring the protease activity within live cells.
# Tox21 Assay Protocol Summary:
# For cytotoxicity screening, 2,000 cells in 5 uL/well were dispensed into white, solid-bottom 1536-well plates using a Multidrop Combi (Thermo Scientific) dispenser. Following transfer of 23 nL compound or DMSO vehicle by a pin tool, the plates were incubated 15.5 hr at 37C and 5% CO2. 1 ul CellTiter-Fluor reagent (Promega, Madison, WI) was then added to each plate and following 30 min incubation at 37C, fluorescence intensity was quantified on a ViewLux CCD-based plate reader.
# Potency is the fitted concentration of half-maximal effect.
row,Compound,Potency
1,C=C(C)C(=O)O,inactive
2,CC[C@@H](N)CO,inactive
3,COc1ccc(COC(C)=O)cc1,inactive
4,CC(C)(O)CCC(C)(C)O,inactive
5,Clc1ccc2c(c1)C(N1CCNCC1)=Nc1ccccc1O2,inactive
6,O=C(O)CCc1ccccc1,inactive
7,CCn1c2ccccc2c2cc(N)ccc21,inactive
8,O=C1NCC2(CCN(CCc3ccccc3)CC2)O1,inactive
9,Nc1ccc2cc3ccccc3cc2c1,inactive
10,CC(N)=O,inactive
11,CCCCCCC(O)CCCCCCCCCCC(=O)O (stereo not given),inactive
12,CC1COc2c(N3CCN(C)CC3)c(F)cc3c(=O)c(C(=O)O)cn1c23 (stereo not given),inactive
13,Nc1cc(S(=O)(=O)O)cc2cc(S(=O)(=O)O)cc(O)c12,inactive
14,C=CC(=O)OCCCCCCCC,inactive
15,CCCCCC(=O)O[C@]1(C(C)=O)CC[C@H]2[C@@H]3CCC4=CC(=O)CC[C@]4(C)[C@H]3CC[C@@]21C,inactive
16,Oc1c(Cl)cc(Cl)c(Cl)c1Cc1c(O)c(Cl)cc(Cl)c1Cl,6.68 µM (active) and 2.72 µM (active) and 1.93 µM (active)
17,OCCN1CCNCC1,inactive
18,C=CS(=O)(=O)O,inactive
19,Cc1cc(Cc2cc(C)cc(C(C)(C)C)c2O)c(O)c(C(C)(C)C)c1,61.4 µM (active) and 61.1 µM (active)
20,OCCOCCN1CCN(C(c2ccccc2)c2ccc(Cl)cc2)CC1 (stereo not given),inactive

row,Compound,Potency
1,CO[Si](OC)(OC)c1ccccc1,inactive
2,CC(C)(C)NCC(O)c1cc(O)cc(O)c1 (stereo not given),inactive
3,O=C1CC2(CCCC2)CC(=O)N1CCCCN1CCN(c2ncccn2)CC1,inactive
4,CC(COc1ccccc1)N(CCCl)Cc1ccccc1 (stereo not given),inactive
5,C=C(C)C1CC=C(C)C(OC(C)=O)C1 (stereo not given),inactive
6,c1ccc2cc3c(ccc4ccccc43)cc2c1,inactive
7,Oc1ccc(Cl)cc1Cc1cc(Cl)ccc1O,inactive
8,CCC(CO)(CO)COCC(CC)(CO)CO,inactive
9,COC(c1ccccc1)(c1ccccc1)[C@H](Oc1nc(C)cc(C)n1)C(=O)O,inactive
10,CCN(CC)c1ccc2c(C)cc(=O)oc2c1,inactive
11,COC(=O)/C=C/c1ccccc1,inactive
12,NC(Cc1ccc(Cl)cc1)C(=O)O (stereo not given),inactive
13,CCCOC(=O)c1cc(O)c(O)c(O)c1,inactive
14,Cc1cc(C2(c3cc(C)c(O)cc3C)OS(=O)(=O)c3ccccc32)c(C)cc1O,30.6 µM (active) and 17.2 µM (active)
15,NCCCCCC(=O)O,inactive
16,COC(=O)[C@H]1[C@H]2C[C@@H]3c4[nH]c5cc(OC)ccc5c4CCN3C[C@H]2C[C@@H](OC(=O)c2cc(OC)c(OC)c(OC)c2)[C@@H]1OC,inactive
17,CC(C(O)c1ccc(O)cc1)N1CCC(Cc2ccccc2)CC1 (stereo not given),inactive
18,Cc1cc(OCCOCC[N+](C)(C)Cc2ccccc2)ccc1C(C)(C)CC(C)(C)C,9.63 µM (active)
19,O=Nc1ccc(Nc2ccccc2)cc1,48.8 µM (active)
20,CC(C)(C)c1cc(C(C)(C)C)c(O)c(C(C)(C)C)c1,inactive
